This note sets out measurements from PubChem BioAssay (Tox21).

The nature of test [1]: qHTS assay to identify small molecule antagonists of the thyroid receptor (TR) signaling pathway (AID 743065). Further: nearly all actives have a fitted effect of over 55% in size. Further: potency means the concentration at half of the fitted maximal effect. The gist of the method:
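Antagonism measured as loss of luciferase signal in GH3 cells stably carrying a TRE-luciferase reporter, co-treated with compound and T3 (1 nM final) for 23.5 h at 37 C. Viability was read in the same well by CellTiter-Fluor.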
In general terms: In qHTS, concentration-response curves come from the screen itself.

Test [2] relates to thyroid hormone receptor (rat, GH3 cells). As to the kind of experiment: qHTS assay to identify small molecule agonists of the thyroid receptor (TR) signaling pathway (AID 743066; calls by dose curve).
The target of test [3] is Estrogen receptor (Homo sapiens) (UniProt P03372). As to the kind of experiment: qHTS assay to identify small molecule antagonists of the estrogen receptor alpha (ER-alpha) signaling pathway (AID 743069; active means well fitted curve in the direction sought with a large enough effect in the signal ratio in the repeat runs, not every such curve was filed as active; the % refers to the signal ratio). The gist of the method:
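ER-alpha-UAS-bla GripTite HEK293 line; 2% charcoal-stripped FBS overnight; plated, 4 hr 37C/5% CO2; cpd in DMSO + 17beta-estradiol, 18 hr 37C; LiveBLAzer B/G FRET substrate 2 hr RT; fluorescence intensity.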

A short description of test [4]: qHTS assay to identify small molecule antagonists of the estrogen receptor alpha (ER-alpha) signaling pathway - cell viability counter screen (AID 743074; calls by dose curve;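 further: HEK293 cells carrying ER-alpha-UAS-bla reporter stimulated with 17beta-estradiol; nearly all actives have a fitted effect of over 45% in size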).
Test [5] addresses Estrogen receptor (Homo sapiens) (UniProt P03372). Kind of test: qHTS assay to identify small molecule agonists of the estrogen receptor alpha (ER-alpha) signaling pathway (AID 743075; calls by dose curve;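 further: HEK293 GripTite cells with ER-alpha and UAS-driven beta-lactamase reporter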).
The target is the same in test [6]. As to the kind of experiment: qHTS assay to identify small molecule agonists of the estrogen receptor alpha (ER-alpha) signaling pathway using the BG1 cell line (AID 743079). Further: nearly all actives have a fitted effect of over 20% in size. Further: potency means the concentration at half of the fitted maximal effect.
The nature of test [7]: qHTS assay to identify small molecule antagonists of the estrogen receptor alpha (ER-alpha) signaling pathway using the BG1 cell line (AID 743080; calls by dose curve;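 further: BG1 cells stimulated with 17beta-estradiol alongside compound; series mostly up to about 70 µM; nearly all actives have a fitted effect of over 25% in size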). In outline:
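BG1-Luc-4E2 cells (endogenous full-length ER-alpha, 4xERE luciferase) hormone-starved 5 days in charcoal-stripped FBS, plated 4,000/well for 24 h, then compound plus 17beta-estradiol for 21.5 h at 37 C; ONE-Glo luminescence read.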

Test [8] in a line: qHTS assay to identify small molecule antagonists of the estrogen receptor alpha (ER-alpha) signaling pathway using the BG1 cell line - cell viability counter screen (AID 743081).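 Further: compound given together with 17beta-estradiol as the ER stimulus; series mostly up to about 70 µM; nearly all actives have a fitted effect of over 45% in size.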
Test [9] can be described thus: qHTS assay to identify aromatase inhibitors - cell viability counter screen (AID 743084).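 Further: cells stimulated with testosterone during compound exposure; nearly all actives have a fitted effect of over 55% in size.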 Further: potency means the concentration at half of the fitted maximal effect.
The target of test [10] is Aryl hydrocarbon receptor (Homo sapiens) (UniProt P35869). As to the kind of experiment: qHTS assay to identify small molecule that activate the aryl hydrocarbon receptor (AhR) signaling pathway (AID 743085). Further: nearly all actives have a fitted effect of over 15% in size. Further: potency means the concentration at half of the fitted maximal effect.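 On activation: HG2L7.5c1 human HepG2 liver cells with stably integrated DRE-driven firefly reporter; series mostly up to about 70 µM.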 The gist of the method: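 Luminescence read-out: ONE-Glo reagent, 30 min at room temperature, in HG2L7.5c1 HepG2 reporter cells treated 24 h at 37C. Viability was measured beforehand by CellTiter-Fluor fluorescence after 30 min at 37C.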

Test [11] is described as follows: qHTS assay to identify small molecule that activate the aryl hydrocarbon receptor (AhR) signaling pathway - cell viability counter screen (AID 743086). Further: series mostly up to about 70 µM; nearly all actives have a fitted effect of over 45% in size. In outline: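 Cytotoxicity counter screen: CellTiter-Fluor signal (30 min, 37 C) in 4000 HepG2 cells/well carrying the DRE-luciferase reporter, following 24 h compound exposure at 37 C.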
Test [12] can be described thus: qHTS assay to identify small molecule antagonists of the peroxisome proliferator-activated receptor gamma (PPARg) signaling pathway - cell viability counter screen (AID 743194). Further: nearly all actives have a fitted effect of over 55% in size. In outline:
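Viability was measured as CellTiter-Glo luminescence in GeneBLAzer PPARg UAS-bla HEK293H cells. These cells had been exposed 17 h at 37 C to compounds together with rosiglitazone at 50 nM final, with the beta-lactamase readout taken in the same wells.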

The nature of test [13]: qHTS assay for small molecule agonists of the antioxidant response element (ARE) signaling pathway - cell viability counter screen (AID 743203; calls by dose curve; further: nearly all actives have a fitted effect of over 55% in size). The gist of the method: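 ARE-bla HepG2 cells were plated, rested 5 h at 37C/5% CO2, then exposed to compounds in DMSO for 16 h. Viability was read as CellTiter-Glo luminescence after 30 min at room temperature, in the same wells as the ARE screen.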

The nature of test [14]: qHTS assay for small molecule activators of the heat shock response signaling pathway - cell viability counter screen (AID 743209). Further: nearly all actives have a fitted effect of over 50% in size. In outline: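 HSE-bla HeLa cells plated overnight, then exposed to Tox21 compounds (23 nL in DMSO) for 5 h at 37 C. After the bla reporter read, CellTiter-Glo was added in the same wells and luminescence read after 30 min at room temperature.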

The target in a further test is Aromatase (Homo sapiens) (UniProt P11511). Kind of test: qHTS assay to identify aromatase inhibitors (AID 743083).
Test [15] has as its target Peroxisome proliferator-activated receptor gamma (Homo sapiens) (UniProt P37231). As to the kind of experiment: qHTS assay to identify small molecule agonists of the peroxisome proliferator-activated receptor gamma (PPARg) signaling pathway (AID 743094; active means well fitted activation curve with a large enough effect in the signal ratio in the repeat runs, not every such curve was filed as active; the % refers to the signal ratio). In outline: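 GeneBLAzer PPARg UAS-bla HEK293H cells were plated, rested 5 h, then exposed to compounds for 17 h at 37C. Beta-lactamase activity was read by LiveBLAzer B/G FRET substrate fluorescence after 1 h at room temperature.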

Test [16] shares this target. Kind of test: qHTS assay to identify small molecule antagonists of the peroxisome proliferator-activated receptor gamma (PPARg) signaling pathway (AID 743191; calls by dose curve; further: nearly all actives have a fitted effect of over 30% in size; further: potency means the concentration at half of the fitted maximal effect). In outline:
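Beta-lactamase reporter under UAS control in HEK293H PPARg-bla cells; compound treatment 17 h at 37C. Read-out: fluorescence intensity after 1 h room-temperature incubation with LiveBLAzer B/G FRET substrate.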

A short description of test [17]: qHTS assay for small molecule agonists of the antioxidant response element (ARE) signaling pathway (AID 743202; active means well fitted activation curve with a large enough effect in the signal ratio in the repeat runs, not every such curve was filed as active; the % refers to the signal ratio). In outline: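 Quantitative high-throughput format in HepG2 cells bearing an integrated ARE-beta-lactamase reporter. Compound exposure lasted 16 h at 37 C, and fluorescence was read 2 h after adding LiveBLAzer B/G substrate at room temperature.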
A short description of test [18]: qHTS assay for small molecule activators of the heat shock response signaling pathway (AID 743210; active means well fitted activation curve with a large enough effect in the signal ratio in the repeat runs, with a control signal flat, not every such curve was filed as active; the % refers to the signal ratio;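 further: HeLa cells with beta-lactamase reporter driven by heat shock elements; series mostly up to about 63 µM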). In outline: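 HeLa HSE-bla cells, overnight plating; cpd in DMSO 5 h, 37 C; LiveBLAzer B/G FRET substrate 2.5 h RT; fluorescence intensity read.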

Records with an inconclusive call do not appear. Unmarked numbers belong to inactive results. Active and inactive are the calls of the source. Unless noted, the call rests on the fitted dose curve; in most records, active means well fitted curve in the direction sought with a large enough effect in the repeat runs; inconclusive means weak or mixed curves; inactive means no such curve, though single readings can be large; an effect the other way counts as inactive or inconclusive.

Chain of Estrogen receptor (Homo sapiens) (P03372 whole entry, looked up): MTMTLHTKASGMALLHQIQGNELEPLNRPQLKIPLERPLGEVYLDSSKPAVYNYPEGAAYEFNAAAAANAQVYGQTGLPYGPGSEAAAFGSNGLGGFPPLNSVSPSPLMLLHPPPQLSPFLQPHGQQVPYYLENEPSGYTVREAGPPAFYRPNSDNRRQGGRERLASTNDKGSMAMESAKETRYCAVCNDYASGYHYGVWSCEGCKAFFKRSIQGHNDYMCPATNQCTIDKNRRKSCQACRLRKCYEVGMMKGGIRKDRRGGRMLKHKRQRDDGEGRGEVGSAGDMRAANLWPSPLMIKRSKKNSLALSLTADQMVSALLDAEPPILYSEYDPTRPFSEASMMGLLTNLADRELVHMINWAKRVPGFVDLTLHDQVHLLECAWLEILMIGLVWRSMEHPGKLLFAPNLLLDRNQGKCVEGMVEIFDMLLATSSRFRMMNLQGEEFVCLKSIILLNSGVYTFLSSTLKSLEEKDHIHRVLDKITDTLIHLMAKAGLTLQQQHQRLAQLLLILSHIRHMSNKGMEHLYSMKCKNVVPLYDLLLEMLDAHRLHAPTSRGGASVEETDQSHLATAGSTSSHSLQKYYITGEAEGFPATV
Chain of Peroxisome proliferator-activated receptor gamma (Homo sapiens) (P37231 whole entry, looked up): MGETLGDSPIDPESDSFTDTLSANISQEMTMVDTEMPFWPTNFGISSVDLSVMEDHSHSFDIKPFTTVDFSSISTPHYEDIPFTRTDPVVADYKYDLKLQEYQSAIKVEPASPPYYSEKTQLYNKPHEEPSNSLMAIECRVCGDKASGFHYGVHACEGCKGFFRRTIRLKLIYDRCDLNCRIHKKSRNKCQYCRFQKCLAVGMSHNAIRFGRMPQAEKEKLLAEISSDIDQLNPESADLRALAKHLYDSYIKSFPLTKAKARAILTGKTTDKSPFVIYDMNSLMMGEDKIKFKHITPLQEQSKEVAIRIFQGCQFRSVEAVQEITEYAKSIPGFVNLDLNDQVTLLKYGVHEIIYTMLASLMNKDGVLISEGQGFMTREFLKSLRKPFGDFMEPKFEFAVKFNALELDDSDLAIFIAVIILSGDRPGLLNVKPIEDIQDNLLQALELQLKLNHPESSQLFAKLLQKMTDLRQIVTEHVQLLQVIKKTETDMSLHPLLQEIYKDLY
Chain of Aromatase (Homo sapiens) (P11511 whole entry, looked up): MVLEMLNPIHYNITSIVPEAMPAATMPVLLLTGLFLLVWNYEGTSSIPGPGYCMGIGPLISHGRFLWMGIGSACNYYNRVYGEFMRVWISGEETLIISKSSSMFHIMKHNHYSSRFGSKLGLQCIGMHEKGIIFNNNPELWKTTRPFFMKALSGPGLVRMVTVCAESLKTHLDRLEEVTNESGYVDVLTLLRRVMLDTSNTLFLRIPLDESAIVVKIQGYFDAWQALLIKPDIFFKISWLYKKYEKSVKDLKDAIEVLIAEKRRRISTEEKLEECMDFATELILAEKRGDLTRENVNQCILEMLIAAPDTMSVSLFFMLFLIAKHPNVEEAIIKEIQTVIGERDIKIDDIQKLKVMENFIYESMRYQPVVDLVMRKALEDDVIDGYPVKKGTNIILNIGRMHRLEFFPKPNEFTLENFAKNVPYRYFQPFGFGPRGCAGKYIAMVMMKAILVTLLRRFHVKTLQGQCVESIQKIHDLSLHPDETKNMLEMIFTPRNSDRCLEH
Chain of Aryl hydrocarbon receptor (Homo sapiens) (P35869 whole entry, looked up): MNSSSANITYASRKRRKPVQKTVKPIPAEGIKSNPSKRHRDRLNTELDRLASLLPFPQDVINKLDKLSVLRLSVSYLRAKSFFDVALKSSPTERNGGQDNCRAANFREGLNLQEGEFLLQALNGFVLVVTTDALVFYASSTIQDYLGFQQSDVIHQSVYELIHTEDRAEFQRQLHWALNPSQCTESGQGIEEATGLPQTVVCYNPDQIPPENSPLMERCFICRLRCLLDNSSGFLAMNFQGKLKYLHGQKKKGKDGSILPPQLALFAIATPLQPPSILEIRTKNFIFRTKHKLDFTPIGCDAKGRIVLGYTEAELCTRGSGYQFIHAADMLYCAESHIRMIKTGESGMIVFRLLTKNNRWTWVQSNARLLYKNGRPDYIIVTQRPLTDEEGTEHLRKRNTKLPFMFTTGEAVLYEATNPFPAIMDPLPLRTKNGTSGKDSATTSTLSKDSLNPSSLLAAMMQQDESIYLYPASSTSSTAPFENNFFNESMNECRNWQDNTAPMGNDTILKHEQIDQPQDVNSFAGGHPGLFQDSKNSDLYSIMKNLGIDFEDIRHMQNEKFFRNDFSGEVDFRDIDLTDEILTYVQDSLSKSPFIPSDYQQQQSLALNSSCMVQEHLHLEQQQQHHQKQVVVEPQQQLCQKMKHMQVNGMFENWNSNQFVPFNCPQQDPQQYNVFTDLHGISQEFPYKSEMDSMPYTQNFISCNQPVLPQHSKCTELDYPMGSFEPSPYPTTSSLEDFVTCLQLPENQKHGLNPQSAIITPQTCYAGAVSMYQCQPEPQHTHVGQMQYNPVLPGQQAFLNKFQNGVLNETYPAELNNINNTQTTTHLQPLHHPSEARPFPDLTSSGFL

As to `Nc1c(Cl)cc(Cl)cc1[N+](=O)[O-]`, the Potency result in [1], in test [2], in test [3], in test [4], in [5] and in test [6] was “inactive” each time. For the same compound, the Potency result in test [7], in test [8], in test [9], in [10], in [11] and in test [12] was “inactive” each time. Besides, the Potency result in test [13] and in test [14] was “inactive” each time.

Turning to `COc1ccc(C(=O)NCc2ccc(OCCN(C)C)cc2)cc1OC`, the Potency entry in test [1], in test [2], in test [3], in test [4], in test [5] and in test [6] was “inactive” each time. In addition, the Potency result (in [8]; with Aromatase (Homo sapiens); in test [9]; in test [10]; in test [11]; in [16]) was “inactive” each time. Further, the Potency result in test [12], in [17], in test [13], in test [14] and in test [18] was “inactive” throughout. In addition, the outcome in [15] was inactive.

Regarding `O=C(c1ccccc1)c1ccc(O)cc1`, the Potency result (in [1]; in test [2]; in test [4]; in test [8]; in the test with Aromatase (Homo sapiens); in test [9]) was “inactive” throughout. The Potency entry in test [10], in test [11], in [16], in [12], in [13] and in test [14] was “inactive” in each case. Besides, in test [18], the Potency entry is “inactive”. For the same compound, in test [6], the Potency was 9.8 µM (active). Besides, the compound was classed as inactive in test [15].

Turning to `O=S(=O)(O)CO`, the Potency result (in test [1]; in test [2]; in [4]; in test [8]; with Aromatase (Homo sapiens); in [9]) was “inactive” each time. The Potency entry in test [11], in [12], in [13] and in test [18] was “inactive” in each case. In addition, the outcome in test [15] was inactive.

For the compound `COc1ccc(/C=C/C(=O)c2ccc(OC)cc2OC)cc1`, the Potency in [1] was 26.6 µM (active); in [16], 9.44 µM (active). The Potency result (in [2]; in [4]; in test [8]; with Aromatase (Homo sapiens); in [9]; in test [11]) was “inactive” in each case. In addition, the Potency entry in test [12], in test [13] and in [14] was “inactive” in each case. Moreover, the outcome in test [15] was inactive.

Take `COc1cc(C(C)=O)ccc1OCCCN1CCC(c2noc3cc(F)ccc23)CC1`: in [1], the Potency was 23.7 µM (active). The Potency entry (in [2]; in [3]; in test [4]; in [5]; in test [6]; with Aromatase (Homo sapiens)) was “inactive” throughout. Also, the Potency entry in test [9], in test [10], in test [12], in test [13] and in [14] was “inactive” throughout.

Take `O=C(O)CN1C(=O)c2cccc3cccc(c23)C1=O`: the Potency result (in test [1]; in [2]; in test [4]; in test [8]; with Aromatase (Homo sapiens); in test [9]) was “inactive” throughout. Moreover, the Potency result in test [10], in [11], in test [12], in test [17], in test [13] and in test [14] was “inactive” each time.

As for `CN1CCCN(C(c2ccccc2)c2ccc(Cl)cc2)CC1` (configuration not stated), the Potency in [1] was 10.6 µM (active); in test [9], 21.1 µM (active). Moreover, the Potency result (in test [2]; in [3]; in test [5]; in [6]; in test [7]; with Aromatase (Homo sapiens)) was “inactive” each time. The Potency entry in test [10], in test [14] and in test [18] was “inactive” throughout.

With `Cc1ccc2c(c1)CCCN2`, the Potency entry in [1], in test [2], in test [3], in [4], in test [5] and in test [6] was “inactive” throughout. Besides, the Potency result (in [8]; with Aromatase (Homo sapiens); in test [9]; in [11]; in test [12]; in test [17]) was “inactive” in each case. In addition, the Potency result in test [13], in [14] and in test [18] was “inactive” in each case. Also, the Potency in test [10] is 61.1 µM (active). Also, the call in test [15] was inactive.
